# Assay results as given in PubChem BioAssay (NCATS).
# Records with an inconclusive call do not appear. Where a call stands in place of a potency, no number is given. Activity calls are given as the source filed them. The call rests on the fitted dose curve; in most records, active means well fitted curve in the direction sought with a large enough effect; inconclusive means small, poorly fitted or top-dose-only effect, or another doubt; inactive means no such curve, though single readings can be large; an effect the other way counts as inactive or inconclusive.
# How the values were obtained:
# [1] = qHTS of pediatric cancer cell lines to identify multiple opportunities for drug repurposing: Primary screen for Rh18 cells (AID 1347102); further: nearly all actives have a fitted effect of over 65% in size
# Outline: (§1)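 Cells (500-1,000/well) in growth media were settled 5 h at 37 degrees C, then given compounds for 48 h. Viability was read as CellTiter-Glo luminescence. Primary runs used MIPE at 11 points (0.78 nM-46 µM) and NPC at 8 points (0.59 nM-46 µM); follow-ups used 11 points.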
# [2] = qHTS of pediatric cancer cell lines to identify multiple opportunities for drug repurposing: Primary screen for RD cells (AID 1347104); further: nearly all actives have a fitted effect of over 55% in size; further: potency means the concentration at half of the fitted maximal effect
# Outline: (§2)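 CRCs from 8- or 11-point titrations (lowest final 0.59 nM NPC, 0.78 nM MIPE). Cell viability: CellTiter-Glo after 48 h incubation, 15 min room-temperature development, luminescence imaging.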
# [3] = qHTS of pediatric cancer cell lines to identify multiple opportunities for drug repurposing: Primary screen for MG 63 (6-TG R) cells (AID 1347105); further: nearly all actives have a fitted effect of over 50% in size
# Outline: as §2
# [4] = qHTS of pediatric cancer cell lines to identify multiple opportunities for drug repurposing: Primary screen for control Hh wild type fibroblast cells (AID 1347106);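 further: series mostly up to about 46 µM; a drop in luminescence marks cytotoxicity and a rise apparent proliferation; nearly all actives have a fitted effect of over 55% in size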
# Outline: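 Viability after 48 h compound treatment at 37C, 500-1,000 cells/well, read as ATP luminescence with CellTiter-Glo. Primary screens used 11-point (MIPE, 0.78 nM-46 µM) or 8-point (NPC, 0.59 nM-46 µM) final concentrations; follow-up screens used 11-point dilutions.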
# [5] = qHTS of pediatric cancer cell lines to identify multiple opportunities for drug repurposing: Primary screen for Rh41 cells (AID 1347108);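 further: series mostly up to about 46 µM; luminescence drop marks cytotoxic hits; nearly all actives have a fitted effect of over 70% in size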
# Outline: as §2
# [6] = qHTS of pediatric cancer cell lines to identify multiple opportunities for drug repurposing: Primary screen for Rh30 cells (AID 1347107); further: series mostly up to about 46 µM; nearly all actives have a fitted effect of over 75% in size
# Outline: as §1
SMILES,Potency [1],Potency [2],Potency [3],Potency [4],Potency [5],Potency [6]
NC(=O)c1cccc(-c2cc(Nc3ccc(OC(F)(F)F)cc3)ncn2)c1,inactive,inactive,inactive,inactive,inactive,
CN(C)Cc1ccc(-c2nc3cccc4c3n2CCNC4=O)cc1,inactive,16.6 µM (active),inactive,,inactive,inactive
COc1cc2c(cc1OC)CN(CCc1ccc(NC(=O)c3cc(OC)c(OC)cc3NC(=O)c3cnc4ccccc4c3)cc1)CC2,inactive,,inactive,inactive,,inactive
